Experimental data: PubChem BioAssay AID360 (National Center for Advancing Translational Sciences (NCATS), 2006)
Screen size: about 48,000 compounds; about 550 (1.1%) were called active. Inconclusive results (about 4%) are left out. This is one part of a sample in which actives are shown more often than they occur. No stated cut-off is given here; in the data, active means potency below about 15 µM; inconclusive means mostly about 16 µM to 33 µM; inactive means weaker than that.

target: Lysosomal acid glucosylceramidase (Homo sapiens) (UniProt P04062); assay: Glucocerebrosidase; details: purified enzyme, resorufin glucoside fluorescence (screen aimed at inhibitors), 20 min;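 further: the screen sought inhibitors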
How it was run: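 Wild-type enzyme at 0.2 nM final in 50mM citric acid/KH2PO4, 10mM sodium taurocholate, 0.01% tween-20, pH 5.9, with resorufin beta-D-glucopyranoside at 30 uM final. Compounds titrated, 20 min at RT, red fluorescence read; AC50 from titration.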
Potency means the concentration at half of the fitted maximal effect.

Chain of Lysosomal acid glucosylceramidase (Homo sapiens) (P04062 whole entry, looked up): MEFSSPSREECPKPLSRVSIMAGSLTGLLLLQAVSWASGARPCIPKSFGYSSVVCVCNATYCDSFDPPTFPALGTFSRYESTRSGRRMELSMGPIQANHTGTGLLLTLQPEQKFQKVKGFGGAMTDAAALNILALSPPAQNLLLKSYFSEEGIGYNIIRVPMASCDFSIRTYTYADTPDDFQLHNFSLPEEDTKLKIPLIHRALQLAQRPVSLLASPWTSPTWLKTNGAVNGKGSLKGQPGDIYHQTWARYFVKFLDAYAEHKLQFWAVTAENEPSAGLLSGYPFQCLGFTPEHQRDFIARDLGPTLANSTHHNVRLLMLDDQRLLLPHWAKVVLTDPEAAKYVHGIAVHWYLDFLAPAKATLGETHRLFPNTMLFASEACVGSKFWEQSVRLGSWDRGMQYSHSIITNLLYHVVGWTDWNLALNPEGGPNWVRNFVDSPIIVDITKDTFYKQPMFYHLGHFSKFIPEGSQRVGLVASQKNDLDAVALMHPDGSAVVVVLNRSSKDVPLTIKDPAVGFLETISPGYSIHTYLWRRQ

SMILES | Potency
O=c1cc(Cn2nnc(-c3ccc(Cl)cc3)n2)nc2sccn12 | > 76.9 µM (inactive)
Cc1cc(C)cc(N(C(C)C(=O)Nc2c(C)n(C)n(-c3ccccc3)c2=O)S(C)(=O)=O)c1 (stereo not drawn) | > 76.9 µM (inactive)
CCOc1nc(-c2ccc(OC)cc2)ccc1-c1noc(-c2cc(OC)c(OC)c(OC)c2)n1 | 6.96 µM (active)
CCOC(=O)c1c(C)[nH]c(C(=O)NCc2ccccc2OC)c1C | > 76.9 µM (inactive)
CCn1c(COc2ccccc2)nnc1SCC(=O)Nc1ccc2c(c1)OCCO2 | > 76.9 µM (inactive)
CC(C)CCNc1nc(N2CCCC2)c2c(c1C#N)CCN(C)C2 | 12.7 µM (active)
COc1ccc2[nH]c(=O)c(CN(Cc3nnnn3CCc3ccccc3)CC3CCCO3)cc2c1 (stereo not drawn) | 35.8 µM (inactive)
CCOC(=O)c1sc(NC(=S)n2cc(C)cn2)c(C(=O)OCC)c1C | > 76.9 µM (inactive)
CCc1c(C)nc(N)n2c(SCC(=O)N3CCN(c4ccccc4)CC3)nnc12 | > 76.9 µM (inactive)
CSc1ncccc1C(=O)OCC(=O)N1CCOCC1 | > 76.9 µM (inactive)
COC(=O)c1ccccc1NC(=O)CSc1ccccn1 | > 76.9 µM (inactive)
Cn1c(=O)n(C)c(=O)n(CC(=O)N2CCCCC2)c1=O | > 76.9 µM (inactive)
CCOc1ccc(NC(=O)Nc2ccc(N(C)C(C)=O)cc2)cc1 | > 76.9 µM (inactive)
CCOc1ccc(CNC(=O)C2CCC(=O)N2C2CCCC2)cc1OC (stereo not drawn) | > 76.9 µM (inactive)
O=C(CSc1nnc(-c2cnccn2)n1Cc1ccco1)c1ccc(Cl)c(Cl)c1 | > 76.9 µM (inactive)
O=S(=O)(c1cccc(-c2nnc(SC(F)F)n2-c2ccccc2)c1)N1CCCCC1 | > 76.9 µM (inactive)
COC(=O)Cn1cc(C(=O)c2cccs2)c2ccccc21 | > 76.9 µM (inactive)
C=CCn1c(SCc2cc(C(=O)OC)c(C)o2)nnc1-c1ccncc1 | > 76.9 µM (inactive)
CCC(CC)c1nnc(NS(=O)(=O)Cc2ccccc2)s1 | > 76.9 µM (inactive)
CCOc1ncccc1C(=O)OCc1cn2cc(Cl)ccc2n1 | > 76.9 µM (inactive)
CCCn1c(=O)c(-c2ccccc2)c(O)c2ccccc21 | > 76.9 µM (inactive)
Cc1ccc(C2(c3ccc(C)cc3)NC(=O)N(Cc3c(C)noc3C)C2=O)cc1 | > 76.9 µM (inactive)
COc1c(C)cccc1C(=O)Nc1cc(Cl)ccc1N1CCOCC1 | > 76.9 µM (inactive)
Cc1ccc(C(C(=O)NC2CCCC2)N(Cc2ccco2)C(=O)CCC(=O)Nc2ccccn2)cc1 (stereo not drawn) | > 76.9 µM (inactive)
COc1ccc(CCn2c(-c3ccco3)nc3nc4ccccc4nc32)cc1OC | > 76.9 µM (inactive)
Cc1ccc(CNC(=O)CCCNC(=O)c2ccc(Cl)cc2)n1C | > 76.9 µM (inactive)
CC(C)(C)Oc1ncc(Br)c(OC(C)(C)C)n1 | > 76.9 µM (inactive)

SMILES | Potency
O=C(Cn1c(=S)nc2ccccn21)N1CCc2ccccc2C1 | > 76.9 µM (inactive)
Cc1cc(=O)cc(C)[nH]1 | > 76.9 µM (inactive)
CC(=O)Nc1ccc(S(=O)(=O)NCCc2ccccc2)cc1 | > 76.9 µM (inactive)
Cc1ccc(-n2c(N)c(C(=O)N3CCOCC3)sc2=S)c(C)c1 | > 76.9 µM (inactive)
COc1cccc(NC(=O)CN(C)S(=O)(=O)c2ccc(C)cc2)c1 | > 76.9 µM (inactive)
CCNC(=O)CN(c1ccc(C)cc1)S(=O)(=O)c1ccc(SC)cc1 | > 76.9 µM (inactive)
CCOC(=O)CCC(=O)OCC(=O)NC(C)C1CC2CCC1C2 (stereo not drawn) | > 76.9 µM (inactive)
CCOC(=O)CNC(=O)CSc1nnc(COc2ccc(Cl)cc2)n1CC | > 76.9 µM (inactive)
N#Cc1c(N)sc2c1CCN(C(=O)OCc1ccccc1)C2 | > 76.9 µM (inactive)
CCOC(=O)c1sc(N(Cc2ccccc2)C(=O)CN2C(=O)CN(C)C2=O)nc1C | > 76.9 µM (inactive)
CCOc1ccc(NC(=O)Nc2cc(C)on2)cc1 | > 76.9 µM (inactive)
CCOC(=O)c1cnc(-n2nc(C)cc2C)nc1-n1nc(C)cc1C | > 76.9 µM (inactive)
CCOC(=O)CSc1nnc(-c2ccco2)n1C | > 76.9 µM (inactive)
c1ccc(-c2cc(-c3nnc4sc(-c5ccccn5)nn34)[nH]n2)cc1 | > 76.9 µM (inactive)
CSc1cccc(NC(=O)C2CCCN2S(=O)(=O)c2ccc3c(c2)CCC(=O)N3)c1 (stereo not drawn) | 10.1 µM (active)
O=C(NCc1cn2ccsc2n1)Nc1ccc(Cl)cc1 | > 76.9 µM (inactive)
CCC(=O)Nc1ccc(C(=O)CSc2nnc(CNc3ccc(Cl)cc3)o2)cc1OC | > 76.9 µM (inactive)
Cc1ccc(S(=O)(=O)N(C)CC(=O)N2CCc3ccccc32)cc1 | > 76.9 µM (inactive)
O=C(CSc1n[nH]c(-c2cccnc2)n1)Nc1ccnc2ccccc12 | > 76.9 µM (inactive)
CCc1nnc(NS(=O)(=O)c2ccc(NS(=O)(=O)c3ccccc3)cc2)s1 | > 76.9 µM (inactive)
COC(=O)c1ccc2c(=O)n(CC3CCCO3)c(=S)[nH]c2c1 (stereo not drawn) | > 76.9 µM (inactive)
Cc1cc(C(=O)COC(=O)CCCN2C(=O)c3ccccc3C2=O)c(C)n1C | > 76.9 µM (inactive)
O=C(NCCCN1CCOCC1)c1cc(-c2ccc(Cl)cc2)on1 | > 76.9 µM (inactive)
Cc1nc(NC(CC(C)C)C(=O)O)c2nc(C)oc2n1 (stereo not drawn) | > 76.9 µM (inactive)
CCC(c1nnnn1Cc1ccco1)N(CCc1ccccc1)Cc1cc2ccc(OC)cc2[nH]c1=O (stereo not drawn) | 14.2 µM (active)
Cc1ccc2c(NC(=O)C3CC3)cccc2n1 | > 76.9 µM (inactive)
